ALDH1A1 inh – blocks purified human ALDH1A1 activity; Purified ALDH1A1, NADH fluorescence, propionaldehyde substrate; Potency, µM (doses to about 75.3 µM), inactives show at the top dose activity, negative = inhibition, usual class: inhibitors; P00352; actives 7.3% (n = 220,000);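 further: potency means the concentration at half of the fitted maximal effect; plate controls were no enzyme wells and a reference inhibitor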
Target sequence (P00352 whole entry, looked up): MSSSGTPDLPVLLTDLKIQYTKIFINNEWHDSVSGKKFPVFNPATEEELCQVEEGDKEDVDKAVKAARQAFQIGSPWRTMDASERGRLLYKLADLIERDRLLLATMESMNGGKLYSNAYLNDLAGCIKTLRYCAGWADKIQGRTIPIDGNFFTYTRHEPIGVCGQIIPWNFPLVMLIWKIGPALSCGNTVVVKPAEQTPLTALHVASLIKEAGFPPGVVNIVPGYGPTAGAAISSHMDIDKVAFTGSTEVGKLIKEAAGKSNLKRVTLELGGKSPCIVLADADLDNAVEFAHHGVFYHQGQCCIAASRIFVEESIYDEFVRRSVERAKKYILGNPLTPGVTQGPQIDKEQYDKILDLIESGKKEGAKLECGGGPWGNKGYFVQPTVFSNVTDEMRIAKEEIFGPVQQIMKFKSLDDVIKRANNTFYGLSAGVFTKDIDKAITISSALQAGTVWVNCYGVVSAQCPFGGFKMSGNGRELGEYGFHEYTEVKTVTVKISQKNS
IMPase Li inh – IMPase inhibition in cells with lithium potentiation; CHO-M1 cells, IP1 TR-FRET (IP-One), carbachol + lithium; Potency, µM (highest dose often 59.4 µM), without a hit: at the top dose activity, negative = IMPase inhibition, actives largely listed as inhibitors; actives 0.35% (n = 210,000); active means well fitted curve in the direction sought with a large enough effect; inconclusive means small, poorly fitted or top-dose-only effect, or another doubt; inactive means no such curve, though single readings can be large; an effect the other way counts as inactive or inconclusive;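 further: IP1 builds up when IMPase is blocked and the TR-FRET signal falls; potency means the concentration at half of the fitted maximal effect; plate controls were basal vehicle for no effect and high inhibitor control for full effect; nearly all actives have a fitted effect of over 50% in size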
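Readout is a homogeneous TR-FRET IP1 immunoassay (Ex 320, Em 665 and 620), where raised cytosolic IP1 lowers signal. Cells were CHO-M1 treated 30 min at 37C with test compounds plus a little lithium; AC50 values came from Hill-equation fitting.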
IMPase cell inh – membrane-permeable compound that blocks inositol monophosphatase. P97697. CHO-M1 cells, IP1 accumulation, HTRF TR-FRET ratio. inhibition (IP1 accumulation), % at 46.1 µM. 120,000 tested, under 10 active; active means well fitted curve in the direction sought with a large enough effect in the signal ratio, not every such curve was filed as active; inconclusive means small, poorly fitted or top-dose-only effect, or a change in a side signal; inactive means no such curve, though single readings can be large or run the other way; the % refers to the signal ratio;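 further: cells stimulated with carbachol in lithium chloride buffer; plate controls were DMSO basal wells for no effect and reference inhibitor wells for full effect; higher means more IMPase inhibition seen as more IP1 and lower FRET ratio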
Target sequence (P97697 whole entry, looked up): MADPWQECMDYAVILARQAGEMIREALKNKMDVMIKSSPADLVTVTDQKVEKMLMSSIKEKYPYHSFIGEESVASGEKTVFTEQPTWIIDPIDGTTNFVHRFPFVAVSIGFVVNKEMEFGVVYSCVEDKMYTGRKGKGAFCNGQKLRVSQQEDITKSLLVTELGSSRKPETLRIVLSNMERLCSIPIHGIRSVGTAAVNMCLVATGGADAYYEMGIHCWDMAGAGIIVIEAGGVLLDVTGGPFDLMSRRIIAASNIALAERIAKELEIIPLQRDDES
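CHO-M1, 2000 cells/well, cultured 16–30 h; cpd up to 46 uM; carbachol (50 uM solution, stimulation buffer w/ 50 mM LiCl, pH 7.4), 30 min 37C; IP-One TR-FRET, 10 min RT; Ex 320/Em 665, 620; Hill-fit AC50.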
HPGD inh – inhibitors of human 15-hydroxyprostaglandin dehydrogenase (HPGD) | P15428 | purified HPGD, NADH fluorescence kinetic, PGE2 substrate | Potency, µM, for inactives: at the top dose activity change, negative = inhibition, most hits filed as inhibitors | actives 4.3% (n = 150,000); further: potency means the concentration at half of the fitted maximal effect
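NADH formation kinetics: reaction with 30 uM PGE2 and 1 mM NAD+ (final), 20 nM enzyme, Tris-HCl pH 8 with Tween 20, after 15 min compound preincubation at room temperature. Fluorescence change, last versus first of five reads.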
PNC inhibitor – perinucleolar compartment assembly inhibition | activity change (PNC), negative = inhibition, % at 10 µM | AID 2417 | PC3M PTB-GFP, PNC prevalence imaging, 16 h; active compounds read low | actives 3.1% (n = 140,000);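 active means readout at or below -70, meaning at least 70% loss of cells showing the perinucleolar compartment, a nuclear body marking cancer cells; inconclusive means readout between -30 and a set limit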;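 further: plate controls were DMSO wells for no effect and camptothecin positive control wells for full effect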
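PC3M cells stably expressing PTB-GFP, 750–1000 cells/well, treated 16 h at 37 °C with compound (23 nl of library stock), in duplicate. After paraformaldehyde fixation and Hoechst stain, imaged at 20x; PNC prevalence scored by image analysis.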
NPSR antagonist – antagonists of human neuropeptide S receptor cAMP signaling; Potency, µM (top dose mostly 38.3 µM), without a hit: top-dose activity change, negative = inhibition, hits mostly inhibitors; CHO-NPSR cells, cAMP TR-FRET, antagonist mode; Q6W5P4; actives 1% (n = 220,000); active means well fitted curve in the direction sought with a large enough effect; inconclusive means small, poorly fitted or top-dose-only effect, or another doubt; inactive means no such curve, though single readings can be large; an effect the other way counts as inactive or inconclusive; further: potency means the concentration at half of the fitted maximal effect; nearly all actives have a fitted effect of over 50% in size
Numbers without * were called inactive; u = inconclusive; x = no result given; [ ] = dose if it differs, or a comment. Most compounds without a hit are left out; they make up all but 11% or so of the library. Unless noted, the call rests on the fitted dose curve; in most records, active means well fitted inhibition curve with a large enough effect (not every such curve was filed as active); inconclusive means small, poorly fitted or top-dose-only effect, or another doubt; inactive means no such curve, though single readings can be large or run the other way. Unless noted, on the % scale 0 is the no-effect control and ±100 the full control effect.

SMILES	ALDH1A1 inh	IMPase Li inh	IMPase cell inh	HPGD inh	PNC inhibitor	NPSR antagonist
COC(=O)C1CCN(S(C)(=O)=O)CC1	-9.2%	1.2%	0.1	-8.2%	-100.0*	-7.3%[46.1 µM]
CCC(C)NC(=O)Nc1ccc(Br)cc1 (stereo not given)	4.6%	5.8%	x	x	x	-14.6%
CCc1ccc(C2C(C#N)=C(N)SC(N)=C2C#N)cc1	11.2µM*	u	-9.2	35.5µM*	u	15.7%[46.1 µM]
COc1ccc(/C=N/O)cc1COc1ccc(NC(C)=O)cc1	2.5%	0.8%	u	25.1µM*	17.6	-12.8%[46.1 µM]
O=C(c1ccc(Cl)c([N+](=O)[O-])c1)N1CCN(Cc2ccc3c(c2)OCO3)CC1	18.9µM*	11.1%	x	x	x	-11.8%
COCCSc1ccccc1C(=O)NCC1CCCO1 (stereo not given)	1.3%	-32.9%[38.3 µM]	u	-10.2%	-10.3	u
CCC(=O)N1CC2(c3ccccc3)CN(C(=O)CC)CC(c3ccccc3)(C1)C2=O	-2.5%	0.8%	x	x	x	-5.6%
CC1Cc2cc(/C(O)=C3/C(=O)C(=O)N(CCCn4ccnc4)C3c3ccncc3)ccc2O1 (stereo not given)	-2.3%	u	-26.9	-18.5%	21.7	13.4%[46.1 µM]
COc1ccc(OC)c(C2CC(=O)N3CN(c4ccccc4)CSC3=C2C#N)c1 (stereo not given)	7.94µM*	9.6%[38.3 µM]	6.6	7.08µM*	34.5	-5.2%[46.1 µM]
CCOC(=O)CSc1nnc(-c2ccc(OC)cc2OC)o1	1.4%	9.3%[38.3 µM]	-8.4	-9.1%	10.2	-8.1%[46.1 µM]
COC(=O)c1ccc(CSc2nc3ccccc3c(=O)n2-c2ccccc2)o1	25.1µM*	16.6%[38.3 µM]	11.5	-17.6%	14.4	-25.8%[46.1 µM]
CCOC(=O)Cn1c(=N)n(CCOc2cccc(C)c2)c2ccccc21	6.3%	2.4%	2.4	-0.9%	-97.1*	0.0%[46.1 µM]
COc1cc2nc(C3CCC3)nc(N3CCN(c4ccccn4)CC3)c2cc1OC	8.91µM*	23.2%	x	-10.8%	4.3	-15.7%
Cc1ccccc1-c1ccc2ncnc(NC3CC3)c2c1	-11.0%	18.4%	x	x	x	x
Nc1c(S(=O)(=O)c2ccccc2)csc1C(=O)O	16.8%	-2.6%	x	x	x	2.3%
COc1ccc(CNC(=O)c2ccc(CNc3c(NC4CCCCC4)c(=O)c3=O)cc2)cc1	1.7%	4.0%	x	-12.4%	20.1	11.4%
CCC1CCCCN1Cc1nc2c(c(=O)n(C)c(=O)n2C)n1CCCc1ccccc1 (stereo not given)	u	14.2%[38.3 µM]	10.0	-10.9%	u	u
O=S(=O)(/N=C(/Nc1ccc(F)cc1F)c1ccccc1)c1ccc(Br)cc1	16.9%	-5.0%	-4.0	-7.8%	-99.1*	-7.9%[46.1 µM]
CCOC(=O)/C(=N/Nc1ccccc1)Sc1nnnn1-c1ccc(C)cc1	7.08µM*	-1.6%	x	-13.5%	u	7.1%
COc1ccccc1OCCn1cc(C(=O)c2ccco2)c2ccccc21	u	14.6%[38.3 µM]	12.8	u	26.6	u
Cc1ccc(CSCCNC(=O)/C=C/c2ccccc2Cl)cc1	4.47µM*	22.9%[38.3 µM]	9.6	8.91µM*	-23.2	-23.1%[46.1 µM]
Cc1ccc(-n2ncc(Br)c(Br)c2=O)cc1	3.16µM*	u	x	x	x	u
COc1ccccc1NS(=O)(=O)c1cc(Cl)ccc1OC	6.7%	0.0%[38.3 µM]	6.0	-15.5%	-113.7*	-4.1%[46.1 µM]
CC1CN(C2CCN(S(=O)(=O)c3ccc4ccccc4c3)CC2)CC(C)O1 (stereo not given)	14.1µM*	x	6.8	x	10.9	-4.5%[46.1 µM]
CCN(CC)S(=O)(=O)c1ccc(N2CCOCC2)c(NC(=O)CCC2CCCCC2)c1	1.58µM*	1.7%	4.7	u	-13.1	-55.8%
SMILES	ALDH1A1 inh	IMPase Li inh	IMPase cell inh	HPGD inh	PNC inhibitor	NPSR antagonist
Cc1ccc(NC(=O)C2CCN(S(=O)(=O)c3c(C)[nH]c(=O)[nH]c3=O)CC2)cc1	0.8%	10.3%[38.3 µM]	-2.8[1.84 µM]	-3.2%	-97.8*	-2.0%[46.1 µM]
Cc1ccc(C2CC(=O)c3cnc(NC(=O)c4ccco4)nc3C2)cc1 (stereo not given)	u	7.7%[38.3 µM]	3.8	-13.0%	9.6	-5.1%[46.1 µM]
O=[N+]([O-])/C(=C\Nc1ccccc1)S(=O)(=O)c1ccccc1	-7.0%	5.1%[38.3 µM]	-3.2	-8.2%	19.4	-6.8%[46.1 µM]
CCN1C(C)=C(C)S/C1=C1\SC(=S)N(C2CCCCC2)C1=O	-7.5%	4.0%	x	x	x	3.8%
O=C(Nc1ccccc1N1CCN(C(=O)c2ccc(Cl)cc2)CC1)c1ccc2c(c1)OCO2	u	31.9%[38.3 µM]	0.3	u	-101.9*	u
COC(=O)N1CC=CC1(C)C(=O)NCc1cc(F)cc(C(F)(F)F)c1 (stereo not given)	2.7%	9.1%	x	-10.1%	49.4	8.3%
O=c1c(Br)c(N2CCCC2)cnn1-c1ccccc1	-5.4%	10.8%	x	-5.4%	29.5	-10.1%
O=C(Cc1ccc(Br)cc1)Nc1ccc(S(=O)(=O)NCC2CCCO2)cc1 (stereo not given)	-12.4%	-1.2%	x	x	x	-13.3%
NC(=S)N/N=C/c1ccc(-c2ccc([N+](=O)[O-])cc2)o1	0.891µM*	18.8%	x	x	x	-20.8%
Cc1ccc(C(=O)Oc2ccc([N+](=O)[O-])cc2)cc1S(=O)(=O)N1CCCCCC1	0.3%	2.0%	5.9	-6.8%	-28.9	-3.0%
CC(=O)c1cccc(NC(=O)Nc2ccc(C(=O)N3CCCC3)cc2)c1	14.1µM*	10.5%[38.3 µM]	1.2	1.12µM*	-2.8	-4.4%[46.1 µM]
Cc1ccc(Nc2nc(=O)c3cccnc3s2)cc1	-0.3%	21.4%[38.3 µM]	5.4	-28.8%	22.7	-5.6%[46.1 µM]
O=C(/C=C\C=C/c1ccc2c(c1)OCO2)N1CCCCC1	u	3.6%	0.3[20.6 µM]	10µM*	x	x
Cc1ccc(-n2c(-c3nn(C)cc3Cl)n[nH]c2=S)cc1	1.5%	-7.6%	x	-16.8%	-1.0	0.4%
Cc1cc(C)c2cc(C(c3nnnn3C3CCCC3)N3CCOCC3)c(=O)[nH]c2c1 (stereo not given)	14.1µM*	-0.7%[38.3 µM]	8.0	u	-6.4	-1.1%[46.1 µM]
Cc1cc(-c2nc3ncccc3o2)ccc1NC(=O)c1ccccc1Br	x	x	-2.7	x	x	x
COc1ccc(CN2C(=O)c3c(c(C)n(C)c3C)C2C(=O)NC2CCC(C)CC2)cc1 (stereo not given)	0.794µM*	8.4%	x	x	x	-19.4%
COc1ccc(NC(=O)CN2CCN(S(=O)(=O)c3ccc(Cl)cc3)CC2)cc1	18.9µM*	27.6%[38.3 µM]	u	-3.2%	51.2	-17.2%[46.1 µM]
O=C(/C=C/c1ccc(Cl)cc1Cl)NCCSc1ccccc1	3.4%	11.0%	x	-6.6%	-5.6	-30.9%
CCCC(CCC(=O)Nc1nccs1)C(=O)O (stereo not given)	2.7%	3.8%	x	x	x	3.5%
CCn1ncc(/C=C2/SC(=S)NC2=O)c1C	-13.0%	3.9%	x	15.8µM*	29.5	-23.7%
Cc1[nH][nH]c(=O)c1C(c1c(C)[nH][nH]c1=O)c1cn(Cc2ccc(F)cc2)c2ccccc12	1.41µM*	13.6%	x	-6.0%	-29.4	3.4%
